# Bioassay records as filed in PubChem BioAssay.
# Hits are enriched below; roughly 1.5% of the tested compounds scored in any of these assays.
# a7 integrin act – integrin-mediated muscular dystrophy alleviation activation; Potency, µM (doses to about 38.3 µM), without a hit: top-dose activation, actives largely listed as activators; alpha7betagal myoblasts, beta-gal FDG fluorescence, 48 h; 350,000 tested, 0.064% active; AID 624291;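 further: potency means the concentration at half of the fitted maximal effect; 100% = response of the positive control SU9516; nearly all actives have a fitted effect of over 60% in size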
#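 Alpha7betagal+/- myoblasts (passage 13) were plated 16-24 hr, then exposed to compounds (1:260 dilution of DMSO stock) for 48 hours at 37C. After MPER lysis, β-galactosidase reporter activity was read as FDG fluorescence (ex 480/em 540) after 30 minutes.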
# uPA generation – inhibitors of cell surface uPA generation; 330,000 tested, 0.31% active; Potency, µM (series often up to 38.3 µM), without a hit: at the top dose activity change, negative = inhibition, hits mostly inhibitors; AID 540303; cell surface uPA generation assay, qHTS; active means well fitted inhibition curve with a large enough effect; inconclusive means small, poorly fitted or top-dose-only effect; inactive means no such curve, though single readings can be large or run the other way; tested in mouse RAW 264.7 cells; further: potency means the concentration at half of the fitted maximal effect; on the % scale 0 is the no-effect control and ±100 the full control effect; nearly all actives have a fitted effect of over 55% in size
# 12-LOX inh – ALOX12 (human) lipoxygenase inhibition; P18054; purified 12hLO, xylenol orange hydroperoxide absorbance; Potency, µM (highest dose often 108 µM), for the others: top-dose activity change, negative = inhibition, hits mostly inhibitors; 580,000 tested, 1.1% active; further: potency means the concentration at half of the fitted maximal effect; on the % scale 0 is the no-effect control and ±100 the full control effect
# Target sequence (P18054 whole entry, looked up): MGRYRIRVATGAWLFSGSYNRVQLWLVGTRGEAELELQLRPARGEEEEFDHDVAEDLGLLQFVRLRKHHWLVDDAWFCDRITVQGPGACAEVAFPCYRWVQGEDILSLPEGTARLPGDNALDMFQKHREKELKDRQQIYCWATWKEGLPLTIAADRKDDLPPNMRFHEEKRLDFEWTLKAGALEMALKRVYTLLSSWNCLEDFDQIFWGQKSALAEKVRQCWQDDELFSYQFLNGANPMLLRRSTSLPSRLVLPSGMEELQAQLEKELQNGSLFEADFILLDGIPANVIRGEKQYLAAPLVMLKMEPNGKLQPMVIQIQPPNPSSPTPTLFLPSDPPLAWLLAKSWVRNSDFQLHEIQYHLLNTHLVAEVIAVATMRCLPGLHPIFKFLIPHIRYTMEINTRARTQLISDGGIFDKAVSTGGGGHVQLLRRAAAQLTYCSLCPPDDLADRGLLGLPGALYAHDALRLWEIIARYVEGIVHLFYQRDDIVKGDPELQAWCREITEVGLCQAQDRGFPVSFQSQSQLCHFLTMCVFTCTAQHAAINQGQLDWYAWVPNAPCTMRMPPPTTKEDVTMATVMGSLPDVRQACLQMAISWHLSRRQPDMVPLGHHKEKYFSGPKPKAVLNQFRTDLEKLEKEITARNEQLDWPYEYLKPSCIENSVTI
#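 Purified human 12hLO at 150 nM in 25 mM Hepes, 0.01% Triton X-100, pH 7.0, preincubated 15 min at room temperature with compound. Reaction started with 40 uM arachidonic acid, 30 min at room temperature. Hydroperoxide measured by Fe-xylenol orange, 573/405 nm absorbance ratio.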
# IL-2 act – activators of IL-2 | IL-2 activation reporter assay, cell-based qHTS; stimulated with anti-CD3/CD4/CD28 beads; in transgenic mouse T cells | activation, % (series mostly up to about 46 µM) | 360,000 tested, 0.065% active | AID 652025; in the data active means activation above about 50%; inconclusive means mostly about 30% to 49%; further: 0% is about no effect
#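 Quantitative HTS in unstimulated transgenic mouse T cells, with memory T cells as non-tolerant control and PMA/ionomycin as tolerance-bypass control. Compound pretreatment lasted 60 minutes before 18 h bead stimulation; EGFP/DsRed fluorescence read.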
# Nrf2 ARE act – Nrf2 pathway activation; AREc32 ARE-luciferase reporter (MCF7-derived line), luminescence, 24 h; Potency, µM (titrated, usually from 46.1 µM), without a hit: at the highest dose activation, most hits filed as activators; 410,000 tested, 0.31% active; AID 624171; further: potency means the concentration at half of the fitted maximal effect; % of control where 0% means no effect; nearly all actives have a fitted effect of over 65% in size
#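 Steps: seed AREc32_Fluc cells (1000/well, 5% FBS OPTI-MEM); incubate overnight at 37 deg C; add 23 nL compound; incubate 24 hr; add Steady-Glo; hold 30 min RT; read luminescence.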
# An asterisk follows results filed as active; u = inconclusive; x = no result given; ! = repeats disagree; [ ] = dose if it differs, or a comment. Unless noted, the call rests on the fitted dose curve; in most records, active means well fitted curve in the direction sought with a large enough effect; inconclusive means small, poorly fitted or top-dose-only effect, or another doubt; inactive means no such curve, though single readings can be large; an effect the other way counts as inactive or inconclusive.
SMILES,a7 integrin act,uPA generation,12-LOX inh,IL-2 act,Nrf2 ARE act
C=CCn1c(-c2ccc3ncccc3c2)n[nH]c1=S,-11.2%,3.4%,28.2µM*,0.5,-0.7%
CN(CC(O)COC(CCl)CCl)S(=O)(=O)O (configuration not stated),x,x,-27.3%,x,x
CSc1cccc(NC(=S)NN/C(=N/S(=O)(=O)c2ccccc2)N2CCCC2)c1,x,x,44.7µM*,x,x
CCc1nnc(CSc2nnc(Nc3ccc(C(C)C)cc3)s2)o1,x,x,2.2%,x,x
Clc1ccc(C2Nc3cccc4cccc(c34)N2)cc1,-4.8%,3.8%,4.47µM*,-3.6,-0.1%[9.22 µM]
O=C(NC(=S)Nc1ccc2c(c1)OCCO2)c1cccc(Br)c1,-13.0%,-3.3%,28.2µM*,0.0,5.1%[9.22 µM]
CCCN1C(=O)C(=O)c2cc(C)ccc21,-28.1%,3.16µM*,-0.5%,-3.2,-0.8%
Cc1ccc(C(=O)CSC2=C(C#N)C(c3ccco3)CC(=O)N2)c(C)c1 (configuration not stated),-28.4%,x,50.1µM*,-2.0,6.3%
COc1cccc(C(=O)N2CCC(N(C(=O)C3CC3)C3CCOCC3)CC2)c1,x,x,29.2%,x,x
O=C(CCCSc1ccc(Cl)cc1)Nc1ccccc1O,2.4%,-9.6%,x,-0.6,14.1µM*
CCCCc1c(-c2ccccc2OC)ncn1Cc1ccccc1F,x,x,-13.9%,x,x
CCn1c(C)nc2cc(C(=O)NNS(=O)(=O)c3ccccc3F)ccc21,13.9%,-0.2%,4.47µM*,0.1,-0.4%
COc1ccc(N2CCN(C(=O)CCn3ccn4nc5c(c4c3=O)CCCC5)CC2)cc1,x,x,33.3%,x,x
Cc1ccc(C(=O)Nc2cccc(C(=O)NCc3ccccc3)c2)cc1,-12.7%,10µM*,-9.0%,-4.0,0.8%
Oc1c(Cl)cc(Cl)c2cccnc12,-20.6%,u,20µM*!,0.0,6.4%
CC1(C)CC(=O)c2cc(N=C/C(C(=O)c3ccccc3)=C(\O)c3ccccc3)c(=O)oc2C1,0.0%,-19.8%,-3.6%,-0.4,11.2µM*
CCCCOc1ccc2c(=O)c(-c3cc(C(=O)OC)oc3C)c(C)oc2c1,x,x,44.7µM*,x,x
O=c1[nH]c2ccc(-c3csc(NC4CC4)n3)cc2[nH]1,x,x,17.8µM*,x,x
O=C(COCC1CCCCO1)N1CCn2nc(Cc3ccccc3)cc2C1 (configuration not stated),x,x,24.4%,x,x
CN(C)c1ccc(C(=O)NC2CCN(c3cnn(C)c(=O)c3)CC2)cc1,x,x,12.2%,x,x
NC(=O)c1ccc2c(=O)n3c(-c4cc(Cl)c(N)c(Cl)c4)csc3nc2c1,0.0%,5.01µM*,-29.4%,-4.7,-1.6%
O=C(COc1ccc(-n2cnnn2)cc1)N1CCN(S(=O)(=O)c2ccc3ccccc3c2)CC1,x,x,44.7µM*,x,x
CCC1(c2ccccc2)NC(=S)N(c2cccc(C)c2C)N1 (configuration not stated),-20.9%,4.1%,25.1µM*,-6.7,0.3%
CCc1ccc(-c2[nH]c3c(c2-c2sc(C)c(C(=O)OC)c2O)c(=O)n(C)c(=O)n3C)cc1,x,x,-12.2%,x,-1.4%
O=C(NCc1ccc(C(F)(F)F)cc1)[C@@H]1Cc2nc[nH]c2CN1Cc1ccc([N+](=O)[O-])cc1,x,x,85.0%,x,x
SMILES,a7 integrin act,uPA generation,12-LOX inh,IL-2 act,Nrf2 ARE act
COc1ccc(Cl)cc1NC(=O)c1ncn(-c2ccccc2)n1,x,x,-24.1%,x,8.91µM*
COc1ccc(-n2nnnc2SCC(=O)c2ccc(O)c(O)c2)cc1,-12.4%,-10.2%,4.47µM*,-1.8,0.1%
CC(=S)/C=C1\Sc2ccccc2N1C,-49.3%,-2.6%,10µM*,-1.5,2.6%
CC(=O)c1cc(O)c2ccccc2c1O,-3.2%,13.7%,1.58µM*,0.1,19.8%
CN(CC(=O)N(C)C)Cc1ncc(-c2ccccc2)o1,x,x,-6.1%,x,x
COc1ccccc1-c1cncnc1-n1ccnc1,x,x,25.1µM*,x,x
CC(/C=C/c1ccco1)=N/NC(=O)Cc1cccs1,-15.5%,-5.3%,0.0%,1.2,u
COCC1CN(C)CC12CCN(Cc1sccc1C)CC2 (configuration not stated),x,x,34.2%,x,x
Cc1ccc(/C(N)=N/OC(=O)c2ccc(F)cc2)cc1,5.0%,x,-9.2%,-1.9,8.1%
O=C(NCCc1ccc(F)cc1)N[C@@H](Cc1ccccc1)C(=O)O,11.2µM*,-23.3%,3.3%,1.5,-0.6%
CC(C)CNc1nc(-c2ccc3c(c2)CCC(=O)N3)cs1,x,x,12.6µM*,x,x
CCCn1c(=O)n(CC(=O)NCc2nnc3n2CCCCC3)c2ccccc21,x,x,34.5%,x,x
COCCCNC(=O)C(C#N)c1nc2ccccc2nc1N1CCN(Cc2ccccc2)CC1 (configuration not stated),24.1%,1.2%,u,96.5*,0.3%
COc1ccc(CN2CCNC(=O)C2CC(=O)NCCc2c[nH]c3ccccc23)c(OC)c1 (configuration not stated),10µM*,x,2.7%,-3.9,-0.7%
COc1ccc(C2C(C(C)=O)=C(O)C(=O)N2c2nc3ccccc3s2)cc1OC (configuration not stated),11.3%,7.5%,44.7µM*,0.6,0.7%
CCc1cnc(-c2ccccc2)[nH]1,x,x,3.7%[12.5 µM],x,x
NS(=O)(=O)c1ccc(Nc2ccc([N+](=O)[O-])cc2[N+](=O)[O-])cc1,x,x,-23.0%,x,x
Cc1ccc(-c2csc3nc4cc(C(=O)NC5CCC(O)CC5)ccc4c(=O)n23)cc1 (configuration not stated),19.8%,12.4%,11.2µM*,1.5,-0.9%
CCn1c([N+](=O)[O-])nc2c1c(=O)[nH]c(=O)n2C,-79.8%,10µM*,-16.5%,-0.9,u
CC1CCC(C(C)C)C2=C1C(C#N)(C#N)C(C#N)(C#N)C(c1ccccc1)N2 (configuration not stated),-40.8%,-3.8%,39.8µM*,0.1,u
Cc1cc(=O)n(CC(=O)Nc2ccccc2)c(N2CCc3ccccc3C2)n1,x,x,-4.1%,x,x
Clc1cccc(N/N=C(/c2ccccc2)c2ccncc2)c1,x,x,39.8µM*,x,x
COc1ccccc1Nc1nc(-c2ccc3c(c2)CC(C)N3S(C)(=O)=O)cs1 (configuration not stated),x,x,39.8µM*,x,x
O=C(CSc1nnc(SCc2ccccc2)s1)N/N=C/C=C/c1ccccc1[N+](=O)[O-],-30.4%,-5.7%,1.2%,-1.4,0.5%
CC(C)CCC(CCNCc1ccco1)c1ccco1 (configuration not stated),x,x,0.447µM*,x,x
COCC(=O)Nc1nc2ccccc2s1,0.6%,2.6%,-24.5%,-1.0,0.8%
CCOC(=O)c1c(NC(=O)Nc2ccc(Cl)cc2)sc(C)c1C,-15.0%,3.2%,-4.4%,-1.2,-1.0%
